Experimental data from the supplement of paper PMC6555819.

Assays:
Experiment in all cases: PBM binding z-score (relative to random genomic background probes); higher = stronger binding; sequences stand for … in GC…GCGATTGACAGCGTAGAATGAAGG
[1] = system: PPARg:RXRa DBDmut IVT, anti-RXR (DBD mutation: RXRa K156A/R161A, NR concentration 270 nM, RXRa partner concentration 90 nM)
Method in brief: (§1)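 On custom Agilent 4×180K arrays, double-stranded probes with 34-nt variable regions carried direct-repeat seeds, single-nucleotide variants, half-site ablations or random human genomic background. Ligand-free nuclear receptor dimers were applied for 1 h, and binding was read with antibodies against each partner (one per run). Binding z-scores come from regression-normalized fluorescence, with the random background probes as reference.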

[2] = system: PPARg:RXRa IVT, anti-PPARg (NR concentration 270 nM, RXRa partner concentration 90 nM)
Method in brief: as §1

[3] = system: PPARg DBDmut:RXRa IVT, anti-PPARg (DBD mutation: PPARg1 K132A/R137A, NR concentration 270 nM, RXRa partner concentration 90 nM)
Method in brief: as §1

[4] = system: PPARg DBDmut IVT, anti-PPARg (DBD mutation: PPARg1 K132A/R137A, NR concentration 270 nM)
Method in brief: as §1

[5] = system: PPARg homodimer (NR concentration 180 nM)
Method in brief: as §1

[6] = system: PXR:RXRa (NR concentration 270 nM, RXRa partner concentration 90 nM)
Method in brief: as §1

[7] = system: PXR homodimer (NR concentration 270 nM)
Method in brief: as §1

[8] = system: RARa:RXR (NR concentration 270 nM, RXRa partner concentration 90 nM)
Method in brief: as §1

[9] = system: RARa homodimer (NR concentration 270 nM)
Method in brief: as §1

[10] = system: RARb:RXRa (NR concentration 270 nM, RXRa partner concentration 90 nM)
Method in brief: as §1

[11] = system: RARb homodimer (NR concentration 270 nM)
Method in brief: as §1

[12] = system: RARg:RXRa (NR concentration 270 nM, RXRa partner concentration 90 nM)
Method in brief: as §1

[13] = system: RARg homodimer (NR concentration 270 nM)
Method in brief: as §1

[14] = system: RXRa DBDmut IVT, anti-RXR (DBD mutation: RXRa K156A/R161A, NR concentration 90 nM)
Method in brief: as §1

[15] = system: RXRa homodimer (NR concentration 180 nM)
Method in brief: as §1

[16] = system: THRa:RXRa (NR concentration 90 nM, RXRa partner concentration 90 nM)
Method in brief: as §1

[17] = system: THRa homodimer (NR concentration 90 nM)
Method in brief: as §1

[18] = system: VDR:RXRa (NR concentration 270 nM, RXRa partner concentration 90 nM)
Method in brief: as §1

[19] = system: VDR homodimer (NR concentration 270 nM)
Method in brief: as §1

Row | Sequence | PBM binding z-score [1] | PBM binding z-score [2] | PBM binding z-score [3] | PBM binding z-score [4] | PBM binding z-score [5] | PBM binding z-score [6] | PBM binding z-score [7] | PBM binding z-score [8] | PBM binding z-score [9] | PBM binding z-score [10] | PBM binding z-score [11] | PBM binding z-score [12] | PBM binding z-score [13] | PBM binding z-score [14] | PBM binding z-score [15] | PBM binding z-score [16] | PBM binding z-score [17] | PBM binding z-score [18] | PBM binding z-score [19]
1 | ATCTCTAAGTAACCAAGTTCAGTGAATGCCGAAC | -0.304 | 0.256 | 0.36 | 0.891 | 0.71 | 1.3 | 1.61 | 0.788 | 0.561 | 1.16 | 1.43 | 0.516 | 0.56 | 1.2 | 0.443 | 0.648 | 0.45 | 2 | 2.61
2 | CGAACGAGGGCATGAGTTGATAGGAAATGCCGAT | 2.5 | 1.68 | -1.02 | -0.376 | 0.547 | 0.35 | 0.349 | 0.4 | -0.46 | 1.88 | 0.511 | 1.1 | 1.71 | 2.4 | 0.923 | 1.07 | -0.419 | 1.13 | 1.41
3 | GCGACTGGGGCAAAGCAGGTTACCCTAAGGTTGG | 4.69 | 3.9 | -0.575 | -1.15 | 0.0575 | 0.0911 | -0.579 | 0.634 | -1.43 | 0.752 | 0.988 | 0.329 | 0.427 | -0.421 | 0.394 | 2.85 | 0.12 | – | -0.641
4 | GCTAGTTAGTCAGTAAAAGGTCACACACCGGTCG | 0.245 | 2.45 | 0.12 | 0.0734 | 3.34 | 4.72 | 0.761 | 4.98 | 2.21 | 3.96 | 5.02 | 4.93 | 4.43 | 0.44 | 5.22 | 3.49 | 1.36 | 3.78 | 1.62
5 | ACTATTAGATGACTTAGGGCAACCGATACGACGC | 0.577 | 0.319 | 1.54 | 1.42 | 1.03 | -0.0258 | 0.554 | 0.143 | 1.38 | 0.885 | 1 | 0.918 | 1.25 | 0.754 | 0.767 | 1.04 | 0.469 | 0.293 | 0.377
6 | TCATATAGGGAAACAGGTGAAAGTCCGTAAGTTA | 3.73 | 2.71 | 0.703 | 0.846 | 1.02 | 0.713 | 0.608 | 0.541 | 1.28 | 0.516 | 0.562 | 0.344 | 0.215 | 1.66 | 0.796 | 0.537 | 0.314 | 0.918 | -0.0866
7 | CAAACTAGATCAAGAGGTCAAAGTCCGCTTCCCG | 2.78 | 3.67 | 0.521 | 0.139 | 2.25 | 5.07 | 1.99 | 5.22 | 1.44 | 4.06 | 4.71 | 4.84 | 3.96 | 1.69 | 5.73 | 3.93 | 1.67 | 4.68 | 3.23
8 | GCGACTAGGGCATCAGCAGGTTACCATAACTTAA | 4.76 | 3.7 | -0.562 | -0.523 | 0.128 | -0.0606 | -0.519 | 0.482 | -0.519 | 1.13 | 0.836 | 1.12 | 0.817 | 0.0692 | 0.47 | 0.885 | 0.0227 | -0.295 | -0.299
